Sfp PPTase inh: qHTS Assay for Inhibitors of Bacillus subtilis Sfp phosphopantetheinyl transferase (PPTase). 4'-phosphopantetheinyl transferase ffp (Bacillus subtilis), Q9F4F7. Biochemical Sfp PPTase activity, qHTS. Potency, µM, actives largely listed as inhibitors. actives 3.5% (n = 310,000);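 further: the enzyme is Sfp with the accession as filed and its product quenches rhodamine fluorescence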
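Fluorescence-quenching assay: 15 nM Sfp-PPTase preincubated 15 min at room temperature with compound, then 5 uM rhodamine-CoA and 12.5 uM BHQ-2-labelled YbbR peptide added. Fluorescence (ex 525/em 598 nm) read at start and after 30 min; difference gives rate.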
Tau fibril ThT: qHTS for Inhibitors of Tau Fibril Formation, Thioflavin T Binding; Microtubule-associated protein tau (Homo sapiens), P10636; recombinant tau K18 P301L, heparin-induced fibrillization, ThT fluorescence; Potency, µM (highest dose often 57.4 µM), actives largely listed as inhibitors; actives 2.1% (n = 270,000); AID 1460, 2008; further: nearly all actives have a fitted effect of over 55% in size
Target sequence (P10636 561-689 P618L limits assumed): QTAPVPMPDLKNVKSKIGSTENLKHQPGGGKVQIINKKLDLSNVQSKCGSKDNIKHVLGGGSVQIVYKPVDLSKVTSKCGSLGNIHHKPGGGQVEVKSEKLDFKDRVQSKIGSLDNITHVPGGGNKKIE
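Heparin-induced (20 uM) aggregation of recombinant human K18 P301L tau, 15 uM unlabeled with 0.24 uM labeled, pH 7 acetate buffer, 6 hr at 37 C with compound. Fibrils quantified by 30 uM ThT fluorescence after 1 hr ambient incubation.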
Tau fibril FP: qHTS for Inhibitors of Tau Fibril Formation, Fluorescence Polarization | K18 P301L tau heparin fibrillization, Alexa594 FP, 6 h | Potency, µM (doses to about 57.7 µM), hits mostly inhibitors | actives 0.39% (n = 280,000) | AID 1468, 2008; further: nearly all actives have a fitted effect of over 55% in size
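Recombinant K18 P301L […], labeled with Alexa 594 at 0.24 uM over 15 uM unlabeled; heparin inducer 20 uM final; 37 C, 6 hr; FP endpoint.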
Tau fluor counter: Counterscreen qHTS for Inhibitors of Tau Fibril Formation, Fluorescence Polarization; AID 1463, 2008; actives 0.93% (n = 280,000); Potency, µM (titrated, usually from 57.7 µM); tau K18 P301L (four-repeat tau fragment) Alexa594 fluorescence, heparin fibrillization; further: nearly all actives have a fitted effect of over 55% in size
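Human K18 P301L tau (15 uM unlabeled plus 0.24 uM Alexa 594-labeled, final) in 100 mM sodium acetate pH 7 was mixed with compound and 20 uM heparin and incubated 6 hr at 37 C.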
FBPA coupling cs: qHTS Assay for Inhibitors of Fructose-1,6-bisphosphate Aldolase from Giardia Lamblia: Coupling assay counterscreen; coupling enzyme system counterscreen, AmpLite Red fluorescence; activity change, negative = inhibition, % at 58.2 µM, hits read low; actives 0.67% (n = 290,000); AID 2472, 2010; in the data active means activity change below about -30%
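Coupling enzymes only (glyceraldehyde-3-phosphate) + compound, at 57.5 uM final, 10 min RT; add substrate/coupling/AmpLite Red mix, 20 min RT; fluorescence ex 525/em 598 nm. Actives flag coupling-system interference.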
Large screens that a line does not name were inactive; [ ] = dose if it differs, or a comment. This is a sample that favours compounds with a hit; in the whole collection about 5.2% have one here. Unless noted, the call rests on the fitted dose curve; in most records, active means well fitted curve in the direction sought with a large enough effect; inconclusive means small, poorly fitted or top-dose-only effect, or another doubt; inactive means no such curve, though single readings can be large; an effect the other way counts as inactive or inconclusive.

CNc1nc(C)c([N+](=O)[O-])c(Nc2ccc(OC)cc2)n1	none (no result: Tau fibril ThT, Tau fibril FP, Tau fluor counter)
O=C(N/N=C/c1ccc([N+](=O)[O-])o1)c1cc(-c2ccc(-c3ccccc3)cc2)nc2ccccc12	none
CC(C)C(=O)Nc1ccc(NC(=O)c2cccs2)cn1	FBPA coupling cs -44
Nc1sc2c(c1C(=O)NC1CCS(=O)(=O)C1)CCCC2 (stereo not drawn)	Sfp PPTase inh 20µM, Tau fibril ThT 32µM, Tau fibril FP inconclusive, Tau fluor counter inconclusive
C=CCn1c(SCC(N)=O)nc2scc(-c3ccc(C)o3)c2c1=O	Sfp PPTase inh 22µM, Tau fibril ThT inconclusive
O=C(CSc1n[nH]c(-c2ccco2)n1)Nc1sc2c(c1C(=O)Nc1ccccc1)CCCC2	Sfp PPTase inh 35µM, Tau fluor counter inconclusive
Cc1ccc(NC(=O)/C=C/c2ccccc2Cl)cc1Cl	Tau fibril FP inconclusive (no result: Sfp PPTase inh, FBPA coupling cs)
c1ccc(CN2CCN(c3ncccn3)CC2)cc1	none (no result: Tau fibril ThT, Tau fibril FP, Tau fluor counter)
CCOC(=O)O[C@]1(C(=O)OCCl)CC[C@@H]2[C@H]3CCC4=CC(=O)C=C[C@]4(C)[C@@H]3[C@@H](O)C[C@@]21C	none (no result: Tau fibril ThT, Tau fibril FP, Tau fluor counter, FBPA coupling cs)
CCCCC(=O)NC(=S)Nc1cccc(NC(=O)CC)c1	none
CCN(CC)C(=S)Sc1c(-c2ccccc2)c2cc(Cl)ccc2[nH]c1=O	Sfp PPTase inh 15.8µM
FC(F)(F)c1ccccc1NC(=S)Nn1cnnc1	Sfp PPTase inh 20µM (no result: Tau fibril ThT, Tau fibril FP, Tau fluor counter, FBPA coupling cs)
O=C(O)CCc1ccc(-c2ccccc2)n1Cc1ccco1	Sfp PPTase inh 35.5µM, Tau fibril ThT inconclusive
Cc1ccsc1C(=O)OCC(=O)NCc1ccco1	none
NNc1nc2ccc(F)cc2s1	Tau fibril ThT 25µM, Tau fibril FP inconclusive, Tau fluor counter 18µM[quencher]
Cc1cc2nc3c(=O)[nH]c(=O)[nH]c3nc2c([N+](=O)[O-])c1N	Sfp PPTase inh inconclusive, Tau fibril ThT 14.1µM, Tau fibril FP inconclusive, Tau fluor counter inconclusive, FBPA coupling cs -30.0
CO/N=C(\C(=O)O)c1csc(NN=C(C)C)n1	Sfp PPTase inh 35µM, Tau fibril ThT inconclusive
Cc1cc(C)c2c(N)c(C(=O)N3CCc4ccccc4C3)sc2n1	Sfp PPTase inh 56.2µM, Tau fibril ThT inconclusive
COc1ccc(/C=N/Nc2nc(=O)[nH]nc2C)cc1OC	none
Cc1ccc2oc(C(=O)Nc3ccc(S(=O)(=O)Nc4nccc(C)n4)cc3)cc(=O)c2c1	none (no result: Sfp PPTase inh, FBPA coupling cs)
Cn1cnc2c(=O)oc3ccc(S(=O)(=O)N4CCN(c5cccc(C(F)(F)F)c5)CC4)cc3c21	none (no result: Sfp PPTase inh, FBPA coupling cs)
CCN(CC)CCNc1ncnc2c1[nH]c1ccc(OC)cc12	none
COc1ccc(-c2n[nH]c(C)c2-c2ccc(Cl)cc2)c(O)c1OC	Tau fibril ThT inconclusive
C=CC[n+]1ccc(/C=C2\C=Cc3cc(C)ccc3N2CC)c2ccccc21	Tau fibril ThT 3.2µM, Tau fibril FP 32µM
CC(/C=C1\SC(=S)N(NS(=O)(=O)c2ccc(C)cc2)C1=O)=C\c1ccccc1	Tau fibril ThT 11µM, Tau fibril FP inconclusive
CC(/C=C1\SC(=S)N(c2ccc(C(=O)O)cc2)C1=O)=C\c1ccccc1	none (no result: Tau fibril ThT)
CC1CCN(C2=C(NS(=O)(=O)c3ccc(Br)cc3)C(=O)c3ccccc3C2=O)CC1	none (no result: Tau fibril ThT, Tau fibril FP, Tau fluor counter)
CN(Cc1nccn1C)C(=O)c1cc(COc2cccc(C(F)(F)F)c2)on1	none (no result: Tau fibril ThT, Tau fibril FP, Tau fluor counter, FBPA coupling cs)
COc1ccc(CCNC(=O)c2ccc3c(c2)N(Cc2ccccc2C)C(=O)c2ccccc2S3)cc1OC	none (no result: Sfp PPTase inh, FBPA coupling cs)
Cc1ccc(C(=O)OCC(=O)NCc2ccco2)s1	Sfp PPTase inh 45µM
O=C(c1nnsc1S(=O)c1ccc(Cl)cc1)N1CCOCC1 (stereo not drawn)	Sfp PPTase inh 56µM, Tau fibril ThT inconclusive, Tau fibril FP inconclusive
CCOC(=O)Cn1nnnc1CN(Cc1cccs1)Cc1cc2cc(C)cc(C)c2[nH]c1=O	Sfp PPTase inh 16µM
CN(C)CCCn1c(SCC(=O)Nc2nc(-c3cccc(Br)c3)cs2)nc2ccccc2c1=O	Sfp PPTase inh 45µM, Tau fibril ThT inconclusive
N[C@@H](Cc1cc(CP(=O)(O)O)cc(-c2ccccc2Cl)c1)C(=O)O	Sfp PPTase inh 8.9µM
Cc1ccc(Cl)c(OCCCCN(C)Cc2ccccc2)c1	none
Oc1ccc2ccccc2c1C1Nc2cccc3cccc(c23)N1	Tau fibril ThT 28µM, Tau fluor counter 14µM[quencher]
COc1ccc(OC)c(NC(=O)C(C)n2c(=O)c(-c3ccccc3NC(C)=O)nc3ccccc32)c1 (stereo not drawn)	none (no result: Sfp PPTase inh, FBPA coupling cs)
O=S(=O)(NCC(O)COCc1ccco1)c1cccs1 (stereo not drawn)	Sfp PPTase inh 45µM
COCCNc1nc(-c2ccoc2)nc2ccccc12	none (no result: Tau fibril ThT, Tau fibril FP, Tau fluor counter)
COc1ccccc1-c1nccc(NCc2cnc(C)cn2)n1	Sfp PPTase inh 50µM
COc1ccc2sc(SCCCS(=O)(=O)O)[n+](CCCS(=O)(=O)[O-])c2c1	Sfp PPTase inh 4.5µM
COc1ccccc1NC(=O)CN(Cc1ccco1)C(=O)c1cncc(Br)c1	FBPA coupling cs -31
COc1ccccc1N1CCN(/N=C/c2cc([N+](=O)[O-])ccc2Cl)CC1	none
CN1CCc2c(sc3c2C(=O)NC(c2ccc(-c4ccc(Cl)cc4)o2)N3)C1 (stereo not drawn)	Sfp PPTase inh 50µM, Tau fibril ThT 3.2µM, Tau fibril FP inconclusive, Tau fluor counter inconclusive
COc1ccc(C)cc1NC(=O)C(=O)NCCc1csc2nc(-c3ccccc3F)nn12	none (no result: Sfp PPTase inh, FBPA coupling cs)
CC1(C)OC2C[C@](O)(C(N)=O)C[C@H](O)[C@H]2O1 (stereo partly drawn)	none

Screening data from PubChem BioAssay.
